{"source": "the supplement of paper PMC8728848", "binders": {"B1": {"name": "PfulAvr4 (Pseudocercospora fuligena) (protein)", "chain": "HHHHHHDYKDDDDKTYVQDKTPAFVCPAADIKTTKCLGPKDCLYPSPKTCNGYIQCSPADDSYLTGIIHEMPCPSGLLWNDNKKWCDWPENTTCGLVKSAGATEVDATKQGPTPGKYHG"}}, "assay_in_all_cases": "glycan array binding signal (z-score within array); higher = stronger binding", "settings_in_all_cases": "glycan notation: IUPAC condensed, linker removed", "key": {"[1]": {"molecular_target": "Gal(b1-4)GlcNAc(b1-3)[GlcNAc(b1-6)]Gal(b1-4)GlcNAc", "procedure,_shortened": "(§1)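 From the Consortium for Functional Glycomics database, 3228 arrays were curated, keeping only those whose protein sequence was available. Binding is given as a within-array Z-score averaged across arrays sharing a protein sequence and across linkers. Negative Z-scores can be read as non-binding.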"}, "[2]": {"molecular_target": "Gal(b1-6)Gal", "procedure,_shortened": "as §1"}, "[3]": {"molecular_target": "Gal3S6S(b1-4)GlcNAc", "procedure,_shortened": "as §1"}, "[4]": {"molecular_target": "Gal6S(b1-4)GlcNAc", "procedure,_shortened": "as §1"}, "[5]": {"molecular_target": "GalNAc(b1-4)GlcNAc(b1-3)GalNAc(b1-4)GlcNAc", "procedure,_shortened": "as §1"}, "[6]": {"molecular_target": "GalNAc3S(b1-4)[Fuc(a1-3)]GlcNAc", "procedure,_shortened": "as §1"}, "[7]": {"molecular_target": "GlcNAc(a1-3)Gal(b1-4)GlcNAc", "procedure,_shortened": "as §1"}, "[8]": {"molecular_target": "GlcNAc(a1-4)Gal(b1-4)GlcNAc(b1-3)Gal(b1-4)GlcNAc(b1-3)Gal(b1-4)GlcNAc", "procedure,_shortened": "as §1"}, "[9]": {"molecular_target": "GlcNAc(b1-2)[GlcNAc(b1-4)]Man(a1-3)[GlcNAc(b1-2)Man(a1-6)]Man(b1-4)GlcNAc(b1-4)GlcNAc", "procedure,_shortened": "as §1"}, "[10]": {"molecular_target": "GlcNAc(b1-3)Gal(b1-4)GlcNAc(b1-3)Gal(b1-4)GlcNAc(b1-2)[GlcNAc(b1-3)Gal(b1-4)GlcNAc(b1-3)Gal(b1-4)GlcNAc(b1-6)]Man(a1-6)[GlcNAc(b1-3)Gal(b1-4)GlcNAc(b1-3)Gal(b1-4)GlcNAc(b1-2)Man(a1-3)]Man(b1-4)GlcNAc(b1-4)[Fuc(a1-6)]GlcNAc", "procedure,_shortened": "as §1"}, "[11]": {"molecular_target": "GlcNAc(b1-3)Gal(b1-4)GlcNAc(b1-3)Gal(b1-4)GlcNAc(b1-3)Gal(b1-4)GlcNAc(b1-2)[GlcNAc(b1-3)Gal(b1-4)GlcNAc(b1-3)Gal(b1-4)GlcNAc(b1-3)Gal(b1-4)GlcNAc(b1-6)]Man(a1-6)[GlcNAc(b1-3)Gal(b1-4)GlcNAc(b1-3)Gal(b1-4)GlcNAc(b1-3)Gal(b1-4)GlcNAc(b1-2)Man(a1-3)]Man(b1-4)GlcNAc(b1-4)[Fuc(a1-6)]GlcNAc", "procedure,_shortened": "as §1"}, "[12]": {"molecular_target": "GlcNAc(b1-3)Man", "procedure,_shortened": "as §1"}, "[13]": {"molecular_target": "GlcNAc(b1-3)[GlcNAc(b1-4)][GlcNAc(b1-6)]GlcNAc", "procedure,_shortened": "as §1"}, "[14]": {"molecular_target": "GlcNAc(b1-4)GlcNAc(b1-4)GlcNAc(b1-4)GlcNAc(b1-4)GlcNAc(b1-4)GlcNAc", "procedure,_shortened": "as §1"}, "[15]": {"molecular_target": "Kdn(a2-3)Gal(b1-4)Glc", "procedure,_shortened": "as §1"}, "[16]": {"molecular_target": "Kdn(a2-6)Gal(b1-4)GlcNAc", "procedure,_shortened": "as §1"}, "[17]": {"molecular_target": "Man(a1-3)[Man(a1-6)]Man(a1-6)[Man(a1-2)Man(a1-3)]Man(b1-4)GlcNAc(b1-4)GlcNAc", "procedure,_shortened": "as §1"}, "[18]": {"molecular_target": "Man(a1-3)[Man(a1-6)]Man(a1-6)[Man(a1-3)]Man", "procedure,_shortened": "as §1"}, "[19]": {"molecular_target": "Man(a1-3)[Man(a1-6)]Man(a1-6)[Man(a1-3)]Man(b1-4)GlcNAc(b1-4)GlcNAc", "procedure,_shortened": "as §1"}, "[20]": {"molecular_target": "Man(a1-3)[Man(a1-6)]Man(b1-4)GlcNAc(b1-4)[Fuc(a1-6)]GlcNAc", "procedure,_shortened": "as §1"}, "[21]": {"molecular_target": "Man(a1-6)Man", "procedure,_shortened": "as §1"}, "[22]": {"molecular_target": "Neu5Ac(a2-3)Gal(b1-3)GlcNAc(b1-2)Man(a1-3)[Neu5Ac(a2-3)Gal(b1-3)GlcNAc(b1-2)Man(a1-6)]Man(b1-4)GlcNAc(b1-4)GlcNAc", "procedure,_shortened": "as §1"}, "[23]": {"molecular_target": "Neu5Ac(a2-3)Gal(b1-3)GlcNAc(b1-6)GalNAc", "procedure,_shortened": "as §1"}, "[24]": {"molecular_target": "Neu5Ac(a2-3)[Neu5Ac(a2-6)]GalNAc", "procedure,_shortened": "as §1"}, "[25]": {"molecular_target": "Neu5Ac(a2-6)Gal(b1-4)GlcNAc(b1-2)Man(a1-3)[Gal(b1-4)GlcNAc(b1-2)Man(a1-6)]Man(b1-4)GlcNAc(b1-4)GlcNAc", "procedure,_shortened": "as §1"}, "[26]": {"molecular_target": "Neu5Ac(a2-6)Gal(b1-4)GlcNAc(b1-2)Man(a1-3)[Man(a1-6)]Man(b1-4)GlcNAc(b1-4)GlcNAc", "procedure,_shortened": "as §1"}, "[27]": {"molecular_target": "Neu5Ac(a2-8)Neu5Ac(a2-3)Gal(b1-4)Glc", "procedure,_shortened": "as §1"}, "[28]": {"molecular_target": "Neu5Ac(a2-8)Neu5Ac(a2-8)Neu5Ac(a2-3)[GalNAc(b1-4)]Gal(b1-4)Glc", "procedure,_shortened": "as §1"}, "[29]": {"molecular_target": "Neu5Gc(a2-3)Gal(b1-3)GlcNAc", "procedure,_shortened": "as §1"}}, "note": "This is one part of a sample in which the strongest signals are shown more often than they occur.", "data": [{"binder": "B1", "values": [{"measurement": "glycan array binding signal (z-score)", "setting": "[1]", "value": 1.21}, {"measurement": "glycan array binding signal (z-score)", "setting": "[2]", "value": -0.156}, {"measurement": "glycan array binding signal (z-score)", "setting": "[3]", "value": 0.034}, {"measurement": "glycan array binding signal (z-score)", "setting": "[4]", "value": -0.128}, {"measurement": "glycan array binding signal (z-score)", "setting": "[5]", "value": -0.127}, {"measurement": "glycan array binding signal (z-score)", "setting": "[6]", "value": -0.134}, {"measurement": "glycan array binding signal (z-score)", "setting": "[7]", "value": -0.093}, {"measurement": "glycan array binding signal (z-score)", "setting": "[8]", "value": -0.059}, {"measurement": "glycan array binding signal (z-score)", "setting": "[9]", "value": -0.053}, {"measurement": "glycan array binding signal (z-score)", "setting": "[10]", "value": -0.049}, {"measurement": "glycan array binding signal (z-score)", "setting": "[11]", "value": -0.07}, {"measurement": "glycan array binding signal (z-score)", "setting": "[12]", "value": 0.804}, {"measurement": "glycan array binding signal (z-score)", "setting": "[13]", "value": -0.124}, {"measurement": "glycan array binding signal (z-score)", "setting": "[14]", "value": 23.3}, {"measurement": "glycan array binding signal (z-score)", "setting": "[15]", "value": 0.189}, {"measurement": "glycan array binding signal (z-score)", "setting": "[16]", "value": 0.004}, {"measurement": "glycan array binding signal (z-score)", "setting": "[17]", "value": 0.011}, {"measurement": "glycan array binding signal (z-score)", "setting": "[18]", "value": -0.076}, {"measurement": "glycan array binding signal (z-score)", "setting": "[19]", "value": -0.097}, {"measurement": "glycan array binding signal (z-score)", "setting": "[20]", "value": -0.095}, {"measurement": "glycan array binding signal (z-score)", "setting": "[21]", "value": -0.118}, {"measurement": "glycan array binding signal (z-score)", "setting": "[22]", "value": 1.27}, {"measurement": "glycan array binding signal (z-score)", "setting": "[23]", "value": -0.082}, {"measurement": "glycan array binding signal (z-score)", "setting": "[24]", "value": -0.131}, {"measurement": "glycan array binding signal (z-score)", "setting": "[25]", "value": 3.32}, {"measurement": "glycan array binding signal (z-score)", "setting": "[26]", "value": -0.088}, {"measurement": "glycan array binding signal (z-score)", "setting": "[27]", "value": -0.074}, {"measurement": "glycan array binding signal (z-score)", "setting": "[28]", "value": -0.132}, {"measurement": "glycan array binding signal (z-score)", "setting": "[29]", "value": -0.161}]}]}
